Assay [1] is described as follows: blockers of polyQ-driven CASP3 activation – cell-based (AID 1583). Conditions: polyglutamine-induced caspase-3 activation, cell assay; stronger effect = higher value;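 tested at 10 µM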.
A short description of assay [2]: yeast 75Q aggregation reduction – 75Q-TubU reporter (AID 1593). The following applies: Yeast 75Q polyglutamine aggregation reporter.
A short description of assay [3]: restoration of touch response, mutant HTT neurons – whole organism, C. elegans mechanosensory neurons, N-terminal huntingtin (AID 1599). The following applies: C. elegans polyQ-huntingtin mechanosensory neurons, stronger effect = higher value.
Assay [4] in a line: blockers of cytochrome c efflux from mitochondria – biochemical, purified mitochondria (AID 1603).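 Further: mouse liver mitochondria challenged with calcium chloride; signal normalized to the plate average as 100%.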 The following applies: stronger effect = lower value.
Assay [5] is described as follows: polyglutamine aggregate formation blockers (AID 1604). The following applies: polyglutamine-induced protein aggregation inhibition assay; stronger effect = higher value; tested at 2.5 µM.
Assay [6] can be described thus: glutamate transport activators, MN-1 cells, MN-1 cell line (AID 1612).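 Further: tested at 1 µM final; 0% = mean of DMSO vehicle wells on each plate; positive means more glutamate uptake than control and negative means less.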 Conditions: MN-1 motor neuron cells, stronger effect = higher value.
Assay [7] is described as follows: 75Q-TubH aggregate inhibition, S. cerevisiae, yeast (AID 1616). The following applies: S. cerevisiae 75Q-TubH polyglutamine aggregation suppression; stronger effect = higher value.
The test system of assay [8] is Neuropilin-2 / VEGF-C interaction (human). Briefly: small molecules blocking Neuropilin-2/VEGF-C interaction – biochemical, microplate binding format, z-score (AID 743281; call rule not given here). Conditions: microplate NRP2/VEGF-C binding assay; stronger effect = lower value.
Assay [9] is described as follows: modulation of C. elegans fzo-1 (AID 1259413; call rule not given here;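 further: fzo-1 mutant C. elegans worms in liquid wells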). Conditions: C. elegans fzo-1 modulator screen, mean read-out; stronger effect = higher value.
The nature of assay [10]: compounds altering viability of human ES cells (AID 493140; call rule not given here;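 further: cells exposed to compounds for four days before counting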). Conditions: human embryonic stem cell survival screen; stronger effect = higher value.
The nature of assay [11]: galactose survival enhancers in mitochondrial complex I cybrids – cell-based, galactose medium, ATP luminescence, primary screen (AID 1645843;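 active means z-score of at least 1.8 in each of two replicates, scored against plate mean and spread of sample wells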;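 further: positive z means more ATP and so rescue of galactose-driven cybrid death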). Conditions: complex I mutant cybrid cells, 72 h, stronger effect = higher value.
Another assay concerns F380Y/beta1. Briefly: BK channel mutant inhibitors and activators – cell-based, U2OS BacMam, thallium flux, beta subunits, selectivity assay, profiling panel (AID 1259406).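 Further: initial slope of Thallos dye fluorescence rise after thallium is added; log ratio against the mean of 0.3% DMSO vehicle wells on the same plate.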 The following applies: U2OS BacMam BK variants, at 30 µM.
Another assay has as its system F380Y/beta2Delta. The assay is described as above. Conditions: U2OS BacMam BK variants, at 30 µM.
The next assay relates to F380Y/beta4. The description is as above. Conditions: U2OS BacMam BK variants, at 30 µM.
Assay [12] addresses Calcium-activated potassium channel subunit alpha-1 (Homo sapiens) + Leucine-rich repeat-containing protein 26 (Homo sapiens) (UniProt Q12791+Q2I0M4). The description is as above. The following applies: U2OS BacMam BK variants, F380Y/Slo1WT/gamma1, at 30 µM.
The next assay relates to R275C. Described as above. Conditions: U2OS BacMam BK variants, at 30 µM.
Another assay deals with R275C/beta1. Described as above. Conditions: U2OS BacMam BK variants, at 30 µM.
For another assay, the system named is R275C/beta2Delta. The assay is described as above. Conditions: U2OS BacMam BK variants, at 30 µM.
Another assay relates to R275C/beta4. Described as above. Conditions: U2OS BacMam BK variants, at 30 µM.
The subject of another assay is R275C/Slo1WT/beta2. The assay is described as above. The following applies: U2OS BacMam BK variants, at 30 µM.

The results in this text go back to PubChem BioAssay.

Several values for one entry are separate records, joined by “and”; a condition that tells them apart may be missing. Equal values may be shown once. For some of these results: Results with a measured potency or affinity are listed apart. Activity calls are given as the source filed them.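 How the source made its calls, unless noted: active means thallium flux through the channel raised or lowered by more than 3 SD from vehicle-only wells, actives on both sides; inactive means the rest.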

Calcium-activated potassium channel subunit alpha-1 (Homo sapiens) + Leucine-rich repeat-containing protein 26 (Homo sapiens), sequence (Q2I0M4 whole entry, looked up, one chain of several): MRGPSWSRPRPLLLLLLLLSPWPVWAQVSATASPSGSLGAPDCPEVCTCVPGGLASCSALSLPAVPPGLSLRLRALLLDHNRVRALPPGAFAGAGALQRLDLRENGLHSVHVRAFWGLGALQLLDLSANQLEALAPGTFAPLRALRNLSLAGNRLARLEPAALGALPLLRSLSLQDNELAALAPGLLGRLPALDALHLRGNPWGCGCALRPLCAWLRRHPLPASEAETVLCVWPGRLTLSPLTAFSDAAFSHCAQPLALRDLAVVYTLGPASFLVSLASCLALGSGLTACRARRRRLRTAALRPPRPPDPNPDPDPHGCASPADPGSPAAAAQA

In general, inhibition refers to the drop in the measured response relative to a control, in per cent. In the case of `CCOC(=O)N1CCC(=C2c3ccc(Cl)cc3CCc3cccnc32)CC1`, the inhibition in [1] came to 15.4%. In addition, in assay [2], the score was determined as 0.8. The rescue above control in assay [3] is -2.91. Further, the cytochrome c release ratio in assay [4] was found to be 4.23. In assay [5], this compound registered an inhibition of aggregation of 56.9%. Further, in assay [6], the glutamate uptake change was -2.42%. Further, the aggregation suppression score in assay [7] was 0.519. For the same compound, the z-score in assay [8] was 0.735 (inactive). The mean signal in [9] is 253 (inactive).
On to `CC(=O)OCC(=O)[C@@]12OC(C)(C)O[C@@H]1C[C@H]1[C@@H]3C[C@H](F)C4=CC(=O)C=C[C@]4(C)[C@@]3(F)[C@@H](O)C[C@@]12C`, for which, in [10], the survival is 3.25 (inactive). For the same compound, the z-score in [11] was 0.355 (inactive). Besides, the log fold change Tl+ flux with F380Y/beta1 was 0.0412 (inactive); with F380Y/beta2Delta it was -0.00446 (inactive); in the assay with F380Y/beta4, 0.048 (inactive); in [12] it was 0.00932 (inactive); in the assay with R275C, -0.038 (inactive); in the assay on R275C/beta1, -0.00722 (inactive). The log fold change Tl+ flux was -0.0403 (inactive) in the assay with R275C/beta2Delta, 0.0407 (inactive) with R275C/beta4 and 0.0498 (inactive) in the assay on R275C/Slo1WT/beta2.
For the compound `CCOC(=O)C1=C(COCCN)NC(C)=C(C(=O)OC)C1c1ccccc1Cl` (centres undefined), the z-score in assay [8] is -0.363 (inactive); in assay [11], -0.815 (inactive) and -0.625 (inactive) and 0.7 (inactive). Further, the mean signal in assay [9] is 214 (inactive).
Turning to `O=C(c1ccccc1)c1ccc2n1CCC2C(=O)O` (centres undefined), the inhibition in [1] was 1.05%. In [2], this compound displayed a score of 1.22. In addition, the rescue above control in assay [3] was -3.9. Moreover, in assay [4], the cytochrome c release ratio is 1.43. Further, the inhibition of aggregation in assay [5] is 60.8%. Also, the glutamate uptake change in assay [6] is 14.7%. The aggregation suppression score in [7] is 1.2. Besides, the survival in assay [10] was 2.17 (inactive). For the same compound, the z-score is -0.0903 (inactive) in [8]; 0.335 (inactive) and 1.09 (inactive) and 0.445 (inactive) in [11]. In [9], the mean signal was 231 (inactive).
`CN1CCN(CCCN2c3ccccc3Sc3ccc(C(F)(F)F)cc32)CC1`: the inhibition in [1] is -8.73%. For the same compound, in assay [2], the score worked out at 1.12. The compound also returned a rescue above control in assay [3] of 0. For the same compound, the cytochrome c release ratio in [4] was determined as 2.01. For the same compound, the inhibition of aggregation in assay [5] was found to be 65.5%. Besides, the glutamate uptake change in assay [6] is 16.2%. The compound also displayed an aggregation suppression score in assay [7] of 1.63. Moreover, the survival in assay [10] is 1.83 (inactive). Further, the z-score in [8] was 0.311 (inactive); in assay [11] it was -1.38 (inactive) and -1.44 (inactive) and -1.35 (inactive). Also, in [9], the mean signal was 265 (inactive). In addition, the log fold change Tl+ flux with F380Y/beta2Delta is 0.0861 (active); in [12], 0.0472 (inactive); in the assay with R275C, -0.157 (active); with R275C/beta1, 0.287 (active); in the assay with R275C/beta2Delta, -0.0448 (inactive).
Consider `CCCN1C[C@H](CSC)C[C@@H]2c3cccc4[nH]cc(c34)C[C@H]21`, for which the inhibition in assay [1] was 21.1%. The compound also displayed a score in [2] of 1. The compound further returned a rescue above control in [3] of -1.5. In addition, in assay [4], the cytochrome c release ratio came out at 1.44. This compound had an inhibition of aggregation in assay [5] of 61.1%. Further, the glutamate uptake change in assay [6] was -2.13%. Also, in assay [7], the aggregation suppression score was 1.46. Further, the survival in assay [10] was 12.4 (inactive). The z-score in [11] was 0.12 (inactive) and -0.1 (inactive). Further, the log fold change Tl+ flux with F380Y/beta2Delta was 0.0229 (inactive); in [12], -0.0185 (inactive); in the assay on R275C it was -0.00135 (inactive); with R275C/beta1, -0.0389 (inactive); with R275C/beta2Delta, -0.00636 (inactive).
